The molecules below were run on TNNI3K. Settings: concentration: 1 μM,replicates: in singlicate; n = 1.
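Also: KINOMEscan kinase panel screen.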

SMILES	%Inh
CN(c1cccc(CNc2nc(Nc3ccc4c(c3)CC(=O)N4)ncc2C(F)(F)F)c1)S(C)(=O)=O	0%
CC(=O)Nc1ccc(-c2cc3ncnc(SCC(=O)O)c3s2)cc1	0%
COc1cccc(OC)c1C(=O)Nc1cccc(-c2nn3ccccc3c2-c2ccnc(Nc3cccc(F)c3)n2)c1 [GSK361065]	8%
CC(C(=O)NC1CCN(c2ccnc(Nc3ccc(F)cc3)n2)C1)c1ccc(Cl)cc1 (stereo not shown) [GSK1379713]	0%
Cc1ccc(CC(=O)N2CCc3cc(-c4cn(C)c5ncnc(N)c45)ccc32)cc1 [GSK2634758]	0%
Cl.Nc1n[nH]c2cc(-c3ccccn3)ccc12 [GSK2189892]	0%
Cl.c1ccc(Oc2ccc(Nc3ccnc4cc(-c5ccc(CN6CCNCC6)o5)ccc34)cc2)nc1 [GW567142]	0%
c1ccc(Oc2ccc(Nc3ccnc4ccc(-c5ccccn5)cc34)cc2)cc1 [GW407034]	0%
COc1cccc(C2=C(Nc3cccc(Cl)c3)C(=O)NC2=O)c1 [SB-341556]	14%
C[C@@H](Oc1cc(-n2cnc3cc(-c4cnn(C)c4)ccc32)sc1C(N)=O)c1ccccc1Cl [GSK580432]	24%
O=C(Nc1n[nH]c2cc(-c3ccco3)ccc12)C1CC1 [SB-737447]	0%
COc1cc2nccc(Nc3ccc(Oc4ccccc4)cc3)c2cc1OC.Cl [GI261656]	0%
CN(c1ccccc1CNc1nc(Nc2ccc3c(c2)CC(=O)N3)ncc1C(F)(F)F)S(C)(=O)=O	0%

Reference: paper PMC5540273 (PLoS ONE, 2017)
